The other results are listed elsewhere or left out. Activity calls are given as the source filed them.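 The calls were made as follows: active = fluorescence span over the dose series, or activity score, above about 33 (limit read from the data); inactive = the rest.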
Test: modulators of CIT2-GFP expression in yeast, confirmation, S. cerevisiae, GFP fusion, cherry picks, mother/daughter gates (AID 2274)
Settings: S. cerevisiae CIT2-GFP strain, flow cytometry, 3 h; measured here: mother cell gate; at 10 µM; stronger effect = higher value

Row | SMILES | GFP response, % of DMSO
1 | O=C(Nc1cccnc1)c1ccc(-c2ccc(Cl)cc2)o1 | 99.8%
2 | Oc1c(N=Nc2ccccn2)ccc2ccccc12 | 81.6%
3 | Cc1cccn2c(=O)c3cc(C(=O)NCCc4ccccc4)c(=N)n(CCCn4ccnc4)c3nc12 | 97.1%
4 | Cc1ccc(CS(=O)(=O)c2ncc(Cl)c(C(=O)Nc3nnc(C(C)C)s3)n2)cc1 | 100%
5 | Oc1ccc2ccccc2c1N=Nc1nccs1 | 102%
6 | Oc1c(CN2CCN(c3ccc(F)cc3)CC2)cc(Cl)c2cccnc12 | 125%
7 | Oc1ccc(Br)cc1/C=N/Nc1ccccn1 | 98%
8 | O=C(/C=C/Sc1ncn[nH]1)c1ccc(Cl)cc1 | 104%
9 | C/C(=N\Nc1ncnc2sc(C)c(C)c12)c1ccccn1 | 921%
10 | CC(=O)Nc1ccc(Nc2cc(C)nc3c(-c4ccc(Cl)cc4)c(C)nn23)cc1 | 104%
11 | O=C1C=CC(=O)N1c1ccc(N2CCCCC2)cc1 | 89%
12 | CCn1c(/C=C/c2ccc([N+](=O)[O-])o2)nc2ccccc2c1=O | 251%
13 | COc1ccc(C(=O)NC(=S)NNC(=O)CCc2ccccc2)cc1 | 93.3%
14 | Cc1ccc(-c2noc(CCC(=O)Nc3ccccc3C)n2)cc1 | 98.2%
15 | Nc1c(C(=O)c2cccs2)sc2nsc(SCCN3CCCCC3)c12 | 173%
16 | Cc1[nH]c(-c2ccccn2)nc(=S)c1Cl | 91.5%
17 | CCCCC(=O)O[C@]1(C(=O)CO)CC[C@H]2[C@@H]3CCC4=CC(=O)CC[C@]4(C)[C@H]3[C@@H](O)C[C@@]21C | 101%
18 | Nc1ccccc1SC(C[N+](=O)[O-])c1ccccc1 (stereo not given) | 81.8%
19 | N/C(=N\OC(=O)c1ccccc1Cl)c1ccc(Cl)cc1 | 132%

Row | SMILES | GFP response, % of DMSO
20 | Cc1[nH][nH]c(=O)c1C(c1ccc(-c2ccc(Cl)cc2)o1)c1c(C)[nH][nH]c1=O | 95.6%
21 | Cc1ccc(/C=C2/C(=O)ON=C2c2ccccc2)o1 | 77%
22 | C[n+]1ccc(/C=C/c2c[nH]c3ccccc23)cc1 | 146%
23 | Cc1cc(O)c(C(=O)/C=C/c2c(F)c(F)c(F)c(F)c2F)c(=O)o1 | 94.4%
24 | CCOc1ccc(Nc2ccc(C(=O)O)cc2[N+](=O)[O-])cc1 | 96.8%
25 | O=C1C=CC(=O)N1c1cccc(-c2ccccc2)c1 | 70.8%
26 | Cc1cccc(C)c1NC(=O)C(Cl)C(=O)c1ccccc1 (stereo not given) | 87.8%
27 | O=C(NC(=S)NNC(=O)c1cnccn1)c1ccc(F)cc1 | 92.3%
28 | CCCc1[nH]nc2c1C(c1ccccc1OC)C(C#N)=C(N)O2 (stereo not given) | 112%
29 | CCCNC(=O)COC(=O)c1ccc(S(=O)(=O)N2CCCC2)cc1 | 78.8%
30 | CC(C)(C)C(=O)NC(=S)NNC(=O)c1ccc(-c2ccccc2)cc1 | 113%
31 | O=C1Oc2ccccc2C(=O)/C1=C/c1ccccc1O | 67.7%
32 | O=C(Nc1ccccc1)c1nnsc1S(=O)(=O)c1ccc(Cl)cc1 | 84.3%
33 | CCCc1cc(NCc2ccccn2)n2nc(C)c(-c3ccccc3)c2n1 | 77.3%
34 | Cc1cc(C)nc(S/C=C/C(=O)c2ccccc2)n1 | 83.8%
35 | Cc1nn2c(NCc3ccccn3)c3c(nc2c1-c1ccccc1)CCC3 | 85.9%
36 | CC(NCCS(=O)(=O)c1ccc(Cl)cc1)c1cccc(Cl)c1 (stereo not given) | 98.2%
37 | CCCOc1ccc(C(=O)NNC(=S)NC(=O)CC)cc1 | 117%
38 | O=C(c1ccc(Cl)c([N+](=O)[O-])c1)N1CCN(c2ccccc2)CC1 | 92.6%

Test: compound autofluorescence in yeast s288c, dose response, artefact control for yeast TOR pathway GFP screen, s288c strain (AID 2757);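 also: thousands of bead-calibrated equivalent soluble fluorophore molecules from median cell fluorescence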
Settings: S. cerevisiae s288c, 520 nm autofluorescence, flow cytometry, 3 h; at 33 µM; stronger effect = higher value; zero means same as solvent-only cells

Row | SMILES | fluorescence change (kMESF span)
39 | Oc1ccc2ccccc2c1N=Nc1nccs1 | 0.51 (inactive)
40 | Oc1c(CN2CCN(c3ccc(F)cc3)CC2)cc(Cl)c2cccnc12 | 0.21 (inactive)
41 | Oc1ccc(Br)cc1/C=N/Nc1ccccn1 | 1.31 (inactive)
42 | O=C(/C=C/Sc1ncn[nH]1)c1ccc(Cl)cc1 | 2.12 (inactive)
43 | O=C1C=CC(=O)N1c1ccc(N2CCCCC2)cc1 | 0.41 (inactive)
44 | CCn1c(/C=C/c2ccc([N+](=O)[O-])o2)nc2ccccc2c1=O | 108 (active)
45 | COc1ccc(C(=O)NC(=S)NNC(=O)CCc2ccccc2)cc1 | 0.3 (inactive)
46 | Nc1c(C(=O)c2cccs2)sc2nsc(SCCN3CCCCC3)c12 | 17.9 (inactive)
47 | Nc1ccccc1SC(C[N+](=O)[O-])c1ccccc1 (stereo not given) | 0.62 (inactive)
48 | Cc1[nH][nH]c(=O)c1C(c1ccc(-c2ccc(Cl)cc2)o1)c1c(C)[nH][nH]c1=O | 0.2 (inactive)
49 | C[n+]1ccc(/C=C/c2c[nH]c3ccccc23)cc1 | 5.54 (inactive)
50 | Cc1cc(O)c(C(=O)/C=C/c2c(F)c(F)c(F)c(F)c2F)c(=O)o1 | 9.67 (inactive)
51 | Cc1cccc(C)c1NC(=O)C(Cl)C(=O)c1ccccc1 (stereo not given) | 0 (inactive)
52 | O=C1Oc2ccccc2C(=O)/C1=C/c1ccccc1O | 0.71 (inactive)
53 | O=C(Nc1ccccc1)c1nnsc1S(=O)(=O)c1ccc(Cl)cc1 | 1.31 (inactive)
54 | Cc1cc(C)nc(S/C=C/C(=O)c2ccccc2)n1 | 1.02 (inactive)
55 | O=C(c1ccc(Cl)c([N+](=O)[O-])c1)N1CCN(c2ccccc2)CC1 | 2.52 (inactive)
